# Test results reported in PubChem BioAssay AID485364 (National Center for Advancing Translational Sciences (NCATS), 2010).
# Hit rate of the full screen: of about 360,000 compounds, about 11,000 (3.1%) were called active. Another 4% or so got no clear call; they are omitted. This is one part of a sample in which actives are shown more often than they occur. Unmarked numbers belong to inactive results. Calls follow the shape of the dose curve; as a rule, active = well fitted inhibition curve with a large enough effect; inconclusive = small, poorly fitted or top-dose-only effect; inactive = no such curve, though single readings can be large or run the other way.
# Biological target: Schistosoma mansoni thioredoxin glutathione reductase (TGR) (UniProt Q962Y6)
# Experiment: qHTS Assay for the Inhibitors of Schistosoma Mansoni Peroxiredoxins; also: nearly all actives have a fitted effect of over 60% in size
# Settings: purified TGR, DTNB reduction, TNB absorbance 405 nm; series mostly up to 114 µM; activity change, negative = inhibition: at the top concentration
# Summary of the method: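 Kinetic colorimetric format: TGR-catalysed, NADPH-driven DTNB reduction monitored via TNB absorbance. Enzyme dispensed at 20 nM; compound exposure 15 min at room temperature before reaction start.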
# % is scaled to controls: 0 for no effect and ±100 for the full control effect; potency is read from the fitted curve at half-maximal effect.
Structure (SMILES),"activity change, negative = inhibition",Potency
COc1ccc(-c2nc(CS(=O)CC(=O)N3CCc4ccccc4C3)c(C)o2)cc1 (stereo not drawn),–,2 µM (active)
COc1c(Cl)cc(C(=O)N(Cc2ccccc2F)C2CCS(=O)(=O)C2)cc1Cl (stereo not drawn),15.1%,–
CCN(CC)S(=O)(=O)c1ccc(C(=O)N=c2sc3cccc(OC)c3n2C)cc1,8.26%,–
O=C(Nc1ccc(Oc2ccccc2)cc1)C1CCN(S(=O)(=O)c2ccc(Cl)cc2)CC1,-7.31%,–
CCN(CC(=O)Nc1c(F)cccc1F)C(=O)c1ccc(Sc2nncn2C)c([N+](=O)[O-])c1,0.198%,–
CN(C)c1ccc(NC(=O)CSc2nc(-c3ccco3)cc(C(F)(F)F)n2)cc1,5.41%,–
CCOc1ccccc1C(=O)NCC(c1ccc(N(C)C)cc1)N1CCCC1 (stereo not drawn),-0.18%,–
COc1cc(OC)c(NC(=O)N2CC3CCCN3c3ccccc32)cc1Cl (stereo not drawn),-28.7%,–
CCOC(=O)Nc1sc(C(=O)N(C)C)c(C)c1C(=O)OCC,-17%,–
N#C/C(=C\c1ccccc1F)c1nc2ccccc2c(=O)[nH]1,7.82%,–
COc1ccc(S(=O)(=O)c2c(Nc3ccc(C)cc3)sc(C(=O)c3ccc(C)cc3)c2N)cc1,-2.02%,–
O=C1CC(c2nnc(Cc3ccc(Cl)cc3)o2)CN1c1ccccc1 (stereo not drawn),3.72%,–
O=C(NCc1ccco1)C1CCCN(S(=O)(=O)c2ccccc2)C1 (stereo not drawn),2.53%,–
Cc1ccc(Nc2c(-c3ccc(C)cc3)nc3cnccn23)cc1,-3.11%,–
CCN(C(=O)Cn1cnc2sc(C)c(S(=O)(=O)N3CCN(c4ncccn4)CC3)c2c1=O)c1ccccc1F,3.71%,–
CCOc1ccc(N(CC(=O)Nc2cccc(OC)c2)S(C)(=O)=O)cc1,0%,–
COc1cc([N+](=O)[O-])ccc1NC(=O)COC(=O)CCOc1ccc(C)cc1,–,35.5 µM (active)
COc1ccc(CNC(=O)CC2Oc3ccc(C)cc3NC2=O)cc1 (stereo not drawn),11%,–
Cc1cc(NC(=O)CN2CCCC(C)C2)n(-c2nc3ccccc3s2)n1 (stereo not drawn),–,12.6 µM (active)
CSc1nc(-c2ccccc2Cl)nc2c1Cc1c(CO)cnc(C)c1O2,-22.1%,–
O=c1c2ccccc2oc2nc(C3CCCCC3)n(Cc3ccco3)c(=O)c12,-23.6%,–

Structure (SMILES),"activity change, negative = inhibition",Potency
COc1ccccc1Nc1nc(N)nc(N)c1S(=O)(=O)c1ccccc1,4.24%,–
COc1ccc(CN(C)C(=O)c2cc(-c3ccc(C)cc3C)nc3ccccc23)c(OC)c1OC,-1.05%,–
Fc1cccc(-n2ncc3c2ncn2nc(-c4ccccc4Cl)nc32)c1,-1.22%,–
Cc1cccc(-n2ncc(Cl)c(Cl)c2=O)c1,–,28.2 µM (active)
CC1(C)Cc2ccccc2-c2[nH]c(=S)[nH]c(=O)c21,-2.97%,–
COc1ccc(-c2csc(NC(=O)COC(=O)Cc3ccc(Cl)cc3Cl)n2)cc1,-8.86%,–
CCN1CCC(N(Cc2ccc(F)cc2)C(=O)Nc2cc(C)ccc2C)CC1,5.4%,–
COc1cccc(-c2n[nH]c3c2C(c2cccc(O)c2)N(C)C3=O)c1 (stereo not drawn),-2.88%,–
Cc1nc(-c2ccccc2)sc1C(=O)/C=C/N(C)C,-15.3%,–
CN(C)S(=O)(=O)c1ccc(NC(=O)N2CCOCC2)cc1,9.09%,–
O=S(=O)(O)Oc1c[nH]c2ccccc12,–,20 µM (active)
CCOC(=O)C(=CNNc1ccsc1C(=O)OC)C(=O)OCC,–,20 µM (active)
CCC(=O)CC(c1ccc([N+](=O)[O-])cc1)c1c(O)c2ccccc2oc1=O (stereo not drawn),2.09%,–
CC(C)c1ccc(OCC(=O)N(Cc2ccc(N(C)C)cc2)C2CCS(=O)(=O)C2)cc1 (stereo not drawn),1.54%,–
O=S(=O)(c1cc(Cl)ccc1Cl)N1CCN(Cc2ccco2)CC1,-16.2%,–
CCOc1ccc(C2CC(=O)c3c([nH]c(C(=O)OCc4ccccc4)c3C)C2)cc1 (stereo not drawn),0.0883%,–
CCOC(=O)C(=O)C1C(=O)Nc2ccccc21 (stereo not drawn),–,28.2 µM (active)
COc1ccc(OC)c(CNC(=O)c2c3c(nc4ccccc24)C(=O)N(C2CCCCC2)C3)c1,4.02%,–
Fc1ccc(-c2nc(Nc3cccc(Cl)c3)nc3c2COc2ccccc2-3)cc1,-5.35%,–
Cc1ccc(-c2onc(C)c2C)cc1S(=O)(=O)Nc1ccccn1,-11.7%,–
COc1ccc(CCNC(=O)C(Sc2ccccn2)c2ccccc2)cc1OC (stereo not drawn),2.91%,–

Structure (SMILES),"activity change, negative = inhibition",Potency
O=C(CC1C(=O)N(c2ccccc2)C(=O)N1CCc1cccs1)Nc1ccc(F)cc1 (stereo not drawn),-4.99%,–
COc1ccc(OC)c(CCNC(=O)CCCn2c(=O)c3cccn3c3cccnc32)c1,1.8%,–
O=C(NCc1ccco1)C1CCCN(S(=O)(=O)c2cccc3nonc23)C1 (stereo not drawn),–,22.4 µM (active)
Cc1cccc(C(=O)N2c3nc(-c4ccco4)nn3C3(CCCCC3)[C@@H]3CCCC[C@@H]32)c1,–,35.5 µM (active)
CCc1ccc(-n2nc(C)c3c(C)cc(=O)n(CC(=O)Nc4ccc(F)cc4C)c32)cc1,-0.967%,–
Cc1ccc(S(=O)(=O)N2CCC(C(=O)Nc3cc(C)ccc3C)CC2)cc1,21.4%,–
CC(=O)c1ccc(NC(=O)CSc2c(C(C)C)cnc3c2c(=O)n(C)c(=O)n3C)cc1,-3.63%,–
Cc1ccc(-c2nnc(Nc3ccc(OCC(N)=O)cc3)c3ccccc23)cc1S(=O)(=O)NCC1CCCO1 (stereo not drawn),-2.06%,–
CCCN1CN=C(NS(=O)(=O)c2ccc(NC(C)=O)cc2)NC1,5.57%,–
COc1ccc(Nc2ncc3c(n2)CCN(C(=O)OC(C)(C)C)C3)cc1,1.18%,–
Cc1ccc(-c2cc(C(=O)NC3CCN(Cc4ccccc4)CC3)c3ccccc3n2)cc1,-2.12%,–
COc1cccc(N2C(=O)CN(Cc3ccccc3)C2=S)c1,-29.4%,–
Cc1oc(-c2ccccc2)nc1Cn1c(SCc2cccc(C(F)(F)F)c2)nc2cccnc21,9.82%,–
Cc1c(Cl)cccc1NC(=S)NCc1ccc2c(c1)OCO2,3.48%,–
CCc1ccc(S(=O)(=O)c2nnn3c2nc(N2CCN(CC)CC2)c2sccc23)cc1,0.202%,–
COc1ccc(-c2nn(CC(=O)NC3CCCC3)c3c2cnc2ccc(F)cc23)cc1,-3.89%,–
NC(=O)c1c(Nc2nc3c(F)cccc3s2)sc2c1CCCC2,–,39.8 µM (active)
Cc1ccc(Cn2cc(CCC(=O)NCc3ccc(OC(C)C)cc3)c3ccccc32)cc1,11.8%,–
CCn1c(=O)cc(SCC(=O)NCc2ccc3c(c2)OCO3)c2ccccc21,-0.229%,–
O=S(=O)(c1ccccc1)c1nc(Cc2ccccc2)oc1N1CCOCC1,–,2 µM (active)
COc1ccccc1CNC(=O)C(=O)NCC(c1ccco1)S(=O)(=O)c1ccc(F)cc1 (stereo not drawn),–,10 µM (active)
